Source: the supplement of paper PMC10849652
Of roughly 7,900 targets only a part is listed; those with a hit were picked by preference. About 0.6% of all pairs of compound and target were hits. Values without a mark were called inactive.

Key:
Assay in all cases: log2 fold change, soluble protein after heating vs DMSO (PISA); higher = thermal stabilisation; K562 cells, 10 uM, 30 min; active = over 0.2 and 3.5 SD of the protein, either way, in both replicates (recomputed)
[1] = compound: Cc1ccc(NC(=O)c2ccc(CN3CC[C@H](N(C)C)C3)c(C(F)(F)F)c2)cc1Nc1nccc(-c2cncnc2)n1 [bafetinib]
Procedure, shortened: (§1)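 K562 cells at 2×10^6 cells/mL were treated with 10 μM compound for 30 min. Aliquots were heated for 3 min across 48°C-58°C, pooled, and extracted in PBS with 0.5% NP-40 at 4°C; soluble protein was the supernatant after 21,000xg for 90 min. Soluble protein was quantified by TMTpro 16plex LC-MS/MS with channel sums equalised, and reported as log2 fold change in thermal stability against DMSO controls, with values from duplicates.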

[2] = compound: Cc1cccc(CC(=O)N2CCc3c2ccc(-c2cn(C)c4ncnc(N)c24)c3F)n1
Procedure, shortened: as §1

[3] = compound: Cc1cn(-c2cc(NC(=O)c3ccc(C)c(Nc4nccc(-c5cccnc5)n4)c3)cc(C(F)(F)F)c2)cn1 [nilotinib]
Procedure, shortened: as §1

[4] = compound: Cc1nc(Nc2n[nH]c3c2CN(C(=O)N[C@H](CN(C)C)c2ccccc2)C3(C)C)c2sccc2n1
Procedure, shortened: as §1

[5] = compound: Cc1nc(Nc2ncc(C(=O)Nc3c(C)cccc3Cl)s2)cc(N2CCN(CCO)CC2)n1 [dasatinib]
Procedure, shortened: as §1

[6] = compound: Cc1ncc(-c2ccnc(Nc3ccc(S(C)(=O)=O)cc3)n2)n1C(C)C
Procedure, shortened: as §1

[7] = compound: Cn1cc(-c2ccc3c(c2)CCN3C(=O)Cc2cccc(C(F)(F)F)c2)c2c(N)ncnc21
Procedure, shortened: as §1

[8] = compound: Cn1cc(-c2ccc3nnc(C(F)(F)c4ccc5ncccc5c4)n3n2)cn1
Procedure, shortened: as §1

[9] = compound: Cn1cncc1[C@@](N)(c1ccc(Cl)cc1)c1ccc2c(c1)c(-c1cccc(Cl)c1)cc(=O)n2C [tipifarnib]
Procedure, shortened: as §1

[10] = compound: FC(F)(F)c1ccc(/C=C/c2nc(COc3ccc(CCCCn4ccnn4)cc3)co2)cc1 [mubritinib]
Procedure, shortened: as §1

Sequence of UniProt P54619 (P54619 whole entry, looked up): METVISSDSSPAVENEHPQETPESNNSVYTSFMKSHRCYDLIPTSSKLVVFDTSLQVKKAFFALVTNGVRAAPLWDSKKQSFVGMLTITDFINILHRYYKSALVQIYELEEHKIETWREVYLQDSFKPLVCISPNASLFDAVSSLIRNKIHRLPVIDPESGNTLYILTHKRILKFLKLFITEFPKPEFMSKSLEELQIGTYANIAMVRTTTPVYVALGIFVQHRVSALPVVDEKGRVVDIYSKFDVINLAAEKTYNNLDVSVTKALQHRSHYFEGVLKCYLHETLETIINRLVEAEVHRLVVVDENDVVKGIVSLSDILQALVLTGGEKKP
Sequence of UniProt Q13362 (Q13362 whole entry, looked up): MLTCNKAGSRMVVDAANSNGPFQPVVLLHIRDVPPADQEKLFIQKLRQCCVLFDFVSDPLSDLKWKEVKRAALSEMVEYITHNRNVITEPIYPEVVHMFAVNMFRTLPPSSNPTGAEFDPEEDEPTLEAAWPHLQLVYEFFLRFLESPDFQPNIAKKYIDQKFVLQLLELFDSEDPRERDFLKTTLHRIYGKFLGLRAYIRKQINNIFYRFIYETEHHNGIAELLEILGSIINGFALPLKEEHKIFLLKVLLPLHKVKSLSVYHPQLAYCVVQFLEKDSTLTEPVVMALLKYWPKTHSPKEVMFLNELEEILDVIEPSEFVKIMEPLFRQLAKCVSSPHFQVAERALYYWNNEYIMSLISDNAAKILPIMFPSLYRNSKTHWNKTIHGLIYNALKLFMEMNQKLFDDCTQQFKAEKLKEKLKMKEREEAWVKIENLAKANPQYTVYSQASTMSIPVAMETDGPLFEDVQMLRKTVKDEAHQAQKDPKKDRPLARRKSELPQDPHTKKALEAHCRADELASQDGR
Sequence of UniProt Q14997 (Q14997 whole entry, looked up): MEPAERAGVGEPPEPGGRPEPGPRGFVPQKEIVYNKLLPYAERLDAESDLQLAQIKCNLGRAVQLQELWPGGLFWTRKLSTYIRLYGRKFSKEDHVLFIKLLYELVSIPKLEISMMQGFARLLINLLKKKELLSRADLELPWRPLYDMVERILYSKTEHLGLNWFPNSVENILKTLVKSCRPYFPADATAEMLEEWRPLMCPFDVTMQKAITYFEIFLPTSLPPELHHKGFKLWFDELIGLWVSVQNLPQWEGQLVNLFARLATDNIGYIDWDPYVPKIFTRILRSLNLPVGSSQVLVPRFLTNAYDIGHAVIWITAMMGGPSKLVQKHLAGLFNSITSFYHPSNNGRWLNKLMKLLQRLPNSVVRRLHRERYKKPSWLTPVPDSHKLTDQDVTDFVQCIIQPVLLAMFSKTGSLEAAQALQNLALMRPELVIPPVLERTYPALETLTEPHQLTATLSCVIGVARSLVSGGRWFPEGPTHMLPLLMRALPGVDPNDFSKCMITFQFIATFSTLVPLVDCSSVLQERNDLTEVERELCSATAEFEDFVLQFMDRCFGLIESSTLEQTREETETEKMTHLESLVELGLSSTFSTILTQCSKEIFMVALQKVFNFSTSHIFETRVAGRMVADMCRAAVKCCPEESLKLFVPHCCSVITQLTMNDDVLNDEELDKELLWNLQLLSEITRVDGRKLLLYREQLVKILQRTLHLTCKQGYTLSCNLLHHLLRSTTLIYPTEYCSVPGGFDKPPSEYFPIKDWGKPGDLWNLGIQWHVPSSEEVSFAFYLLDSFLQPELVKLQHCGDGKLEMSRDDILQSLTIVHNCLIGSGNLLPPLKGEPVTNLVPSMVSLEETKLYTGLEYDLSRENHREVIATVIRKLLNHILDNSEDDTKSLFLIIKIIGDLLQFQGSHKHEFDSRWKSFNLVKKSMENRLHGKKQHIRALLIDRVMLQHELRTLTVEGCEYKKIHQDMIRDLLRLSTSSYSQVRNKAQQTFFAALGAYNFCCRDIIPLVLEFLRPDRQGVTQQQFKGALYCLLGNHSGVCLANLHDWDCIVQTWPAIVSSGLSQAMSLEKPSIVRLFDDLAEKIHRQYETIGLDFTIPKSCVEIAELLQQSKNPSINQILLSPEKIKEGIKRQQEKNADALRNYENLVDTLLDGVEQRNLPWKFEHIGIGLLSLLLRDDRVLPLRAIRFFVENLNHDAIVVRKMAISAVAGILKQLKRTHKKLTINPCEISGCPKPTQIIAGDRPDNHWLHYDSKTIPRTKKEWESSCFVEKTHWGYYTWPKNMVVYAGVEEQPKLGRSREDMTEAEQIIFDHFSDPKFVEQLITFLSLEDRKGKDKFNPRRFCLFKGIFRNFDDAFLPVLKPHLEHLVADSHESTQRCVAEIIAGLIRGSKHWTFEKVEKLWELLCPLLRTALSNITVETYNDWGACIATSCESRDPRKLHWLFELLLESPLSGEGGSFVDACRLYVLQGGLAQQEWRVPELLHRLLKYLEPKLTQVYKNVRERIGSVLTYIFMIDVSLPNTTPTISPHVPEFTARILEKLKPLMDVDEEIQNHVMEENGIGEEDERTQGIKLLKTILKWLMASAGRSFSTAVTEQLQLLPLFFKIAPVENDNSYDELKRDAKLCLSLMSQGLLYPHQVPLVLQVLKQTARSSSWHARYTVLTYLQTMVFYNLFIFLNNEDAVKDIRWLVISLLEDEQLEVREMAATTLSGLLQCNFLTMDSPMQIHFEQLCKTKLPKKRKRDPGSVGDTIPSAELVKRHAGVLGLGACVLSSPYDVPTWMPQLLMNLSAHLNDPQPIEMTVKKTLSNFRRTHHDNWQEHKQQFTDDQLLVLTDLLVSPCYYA
Sequence of UniProt P31323 (P31323 whole entry, looked up): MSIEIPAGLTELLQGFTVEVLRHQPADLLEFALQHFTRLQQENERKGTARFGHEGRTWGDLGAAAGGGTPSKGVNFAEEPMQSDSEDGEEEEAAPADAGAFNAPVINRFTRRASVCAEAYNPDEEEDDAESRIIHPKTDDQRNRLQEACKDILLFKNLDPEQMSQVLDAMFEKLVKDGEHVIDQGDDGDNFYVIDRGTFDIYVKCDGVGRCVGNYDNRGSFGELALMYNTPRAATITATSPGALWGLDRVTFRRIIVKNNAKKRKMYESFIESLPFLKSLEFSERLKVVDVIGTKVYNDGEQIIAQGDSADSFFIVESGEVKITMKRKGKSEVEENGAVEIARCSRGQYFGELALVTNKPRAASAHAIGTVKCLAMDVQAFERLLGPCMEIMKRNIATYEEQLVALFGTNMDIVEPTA
Sequence of UniProt O00628 (O00628 whole entry, looked up): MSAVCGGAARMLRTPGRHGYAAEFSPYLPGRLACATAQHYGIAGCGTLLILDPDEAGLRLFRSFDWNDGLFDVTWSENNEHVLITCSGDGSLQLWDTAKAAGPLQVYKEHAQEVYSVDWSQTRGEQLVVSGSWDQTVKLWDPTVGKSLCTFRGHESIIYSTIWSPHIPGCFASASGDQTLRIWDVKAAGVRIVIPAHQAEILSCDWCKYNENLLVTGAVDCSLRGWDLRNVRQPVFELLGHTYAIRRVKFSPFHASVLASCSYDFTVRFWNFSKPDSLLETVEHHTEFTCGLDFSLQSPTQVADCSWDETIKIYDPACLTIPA
Sequence of UniProt Q15054 (Q15054 whole entry, looked up): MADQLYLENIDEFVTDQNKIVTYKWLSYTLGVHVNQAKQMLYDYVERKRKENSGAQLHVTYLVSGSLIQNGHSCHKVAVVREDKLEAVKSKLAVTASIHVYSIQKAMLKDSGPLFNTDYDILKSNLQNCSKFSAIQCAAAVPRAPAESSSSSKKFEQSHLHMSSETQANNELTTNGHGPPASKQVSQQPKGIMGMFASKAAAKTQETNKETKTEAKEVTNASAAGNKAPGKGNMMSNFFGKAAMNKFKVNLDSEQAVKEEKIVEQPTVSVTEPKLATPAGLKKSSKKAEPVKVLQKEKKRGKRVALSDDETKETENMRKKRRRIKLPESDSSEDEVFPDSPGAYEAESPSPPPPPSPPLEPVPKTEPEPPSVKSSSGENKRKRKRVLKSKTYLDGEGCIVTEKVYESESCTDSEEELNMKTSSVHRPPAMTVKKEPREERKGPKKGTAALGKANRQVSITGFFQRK
Sequence of UniProt Q9UKL6 (Q9UKL6 whole entry, looked up): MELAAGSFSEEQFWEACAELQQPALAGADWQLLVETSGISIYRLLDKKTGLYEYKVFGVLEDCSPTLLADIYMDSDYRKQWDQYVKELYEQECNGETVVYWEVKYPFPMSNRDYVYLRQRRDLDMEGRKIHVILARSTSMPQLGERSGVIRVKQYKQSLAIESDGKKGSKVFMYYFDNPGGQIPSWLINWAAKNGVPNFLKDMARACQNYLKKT
Sequence of UniProt P27986 (P27986 whole entry, looked up): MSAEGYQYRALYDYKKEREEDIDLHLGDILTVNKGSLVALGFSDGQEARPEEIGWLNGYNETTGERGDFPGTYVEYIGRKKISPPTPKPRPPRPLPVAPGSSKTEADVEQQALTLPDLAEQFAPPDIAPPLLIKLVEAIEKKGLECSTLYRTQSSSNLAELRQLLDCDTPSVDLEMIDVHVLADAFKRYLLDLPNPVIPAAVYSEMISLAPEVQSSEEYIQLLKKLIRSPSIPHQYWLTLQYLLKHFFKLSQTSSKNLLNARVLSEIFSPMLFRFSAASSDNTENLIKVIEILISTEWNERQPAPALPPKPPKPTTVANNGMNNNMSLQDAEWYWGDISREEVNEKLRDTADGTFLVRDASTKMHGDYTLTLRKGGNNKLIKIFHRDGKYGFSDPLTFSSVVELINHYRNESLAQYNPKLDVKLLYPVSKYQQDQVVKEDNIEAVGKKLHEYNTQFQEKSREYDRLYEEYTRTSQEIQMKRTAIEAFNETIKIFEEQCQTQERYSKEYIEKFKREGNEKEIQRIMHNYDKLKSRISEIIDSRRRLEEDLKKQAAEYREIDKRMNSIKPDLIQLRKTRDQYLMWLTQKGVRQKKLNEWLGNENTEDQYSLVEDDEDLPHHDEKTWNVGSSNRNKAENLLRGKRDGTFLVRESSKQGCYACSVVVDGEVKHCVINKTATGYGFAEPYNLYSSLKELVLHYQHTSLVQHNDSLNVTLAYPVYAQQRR
Sequence of UniProt Q15004 (Q15004 whole entry, looked up): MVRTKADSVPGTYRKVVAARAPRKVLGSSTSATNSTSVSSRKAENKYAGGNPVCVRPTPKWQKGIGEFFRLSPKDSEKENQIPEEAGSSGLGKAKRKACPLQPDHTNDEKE

| Target | log2 fold change [1] | log2 fold change [2] | log2 fold change [3] | log2 fold change [4] | log2 fold change [5] | log2 fold change [6] | log2 fold change [7] | log2 fold change [8] | log2 fold change [9] | log2 fold change [10] |
| --- | --- | --- | --- | --- | --- | --- | --- | --- | --- | --- |
| PRKAR2B (UniProt P31323) | -0.022 | 0.133 | 0.012 | -1.23 (active) | -0.078 | -0.16 | 0.022 | -0.07 | -0.103 | 0.189 |
| PSMD7 (UniProt P51665) | 0.075 | 0.009 | 0.014 | 0.065 | 0.054 | -0.033 | -0.116 | -0.01 | 0.079 | 0.019 |
| POM121 (UniProt Q96HA1) | -0.114 | 0.012 | 0.135 | 0 | -0.051 | -0.177 | -0.081 | -0.063 | 0.021 |  |
| PPP2R5A (UniProt Q15172) | -0.008 | 0.027 | -0.075 | -0.039 | -0.205 | 0.006 | 0.032 | 0.006 | -0.179 | 0.012 |
| POLA1 (UniProt P09884) | 0.021 | 0.021 | -0.043 | -0.033 | -0.173 | 0.01 | 0.019 | 0.014 | -0.091 | 0.064 |
| PIKFYVE (UniProt Q9Y2I7) | -0.031 | 0.153 | -0.015 | 0.045 | -0.061 | -0.092 | 0.005 | 0.031 | 0.108 | 0.017 |
| PRKD2 (UniProt M0R346) | -0.147 | -0.136 |  |  |  |  |  |  |  |  |
| PRMT3 (UniProt O60678) | 0.048 | 0.034 | -0.155 | 0.011 | -0.153 | -0.02 | -0.044 | -0.004 | -0.126 | 0.081 |
| PPP6R1 (UniProt Q9UPN7) | -0.024 | 0.022 | 0.003 | -0.031 | -0.02 | -0.008 | 0.003 | 0.02 | 0.01 | 0.043 |
| PI4K2A (UniProt Q9BTU6) | -0.127 | -0.042 | 0.004 | 0.037 | -0.011 | 0.076 | 0.002 | 0.056 | 0.031 | -0.006 |
| PIK3R1 (UniProt P27986) | -0.061 | 0.029 | -0.074 | 0.015 | -0.117 | 0.108 | 0.009 | -0.013 | -0.026 | 0.017 |
| PPM1G (UniProt O15355) | 0.001 | 0.048 | -0.041 | -0.05 | -0.097 | 0 | 0.096 | 0.117 | -0.133 | 0.105 |
| PCTP (UniProt Q9UKL6) | -0.067 | -0.004 | -0.04 | 0.114 | -0.024 | -0.017 | 0.065 | 0.036 | -0.104 | 0.063 |
| PPP2R5C isoform 4 (UniProt Q13362) | -0.032 | -0.019 | -0.05 | -0.025 | -0.058 | -0.008 | 0.037 | 0.052 | -0.093 | 0.095 |
| PSMC6 (UniProt P62333) | 0.069 | 0.008 | -0.029 | 0.069 | 0.039 | -0.02 | -0.068 | 0.002 | 0.104 | -0.048 |
| PRKAG1 isoform 3 (UniProt P54619) | -0.098 | 0.001 | -0.079 | -0.189 | -0.056 | -0.01 | 0.001 | 0.022 | 0.007 | -0.052 |
| PRKAR2A (UniProt P13861) | 0.029 | 0.007 | 0.139 | -0.606 (active) | -0.055 | -0.026 | 0.07 | 0.102 | 0.004 | 0.042 |
| PCLAF (UniProt Q15004) | -0.015 | -0.1 | -0.027 | 0.105 | 0.065 | -0.081 | -0.112 | -0.069 | -0.019 | -0.095 |
| PARN (UniProt O95453) | -0.104 | 0.019 | -0.018 | -0.073 | -0.182 | -0.011 | -0.003 | 0.018 | -0.01 | 0.076 |
| PRPF4B (UniProt Q13523) | 0.188 | -0.096 | 0.153 | -0.626 (active) | 0.081 | -0.163 | 0.005 | -0.056 | 0.117 | 0.069 |
| PHAX (UniProt Q9H814) | -0.056 | -0.117 | 0.028 | -0.176 | 0.03 | -0.096 | -0.033 | 0.006 | 0.011 | 0.013 |
| PSME4 (UniProt Q14997) | 0.069 | 0.141 | -0.057 | 0.016 | -0.084 | -0.098 | 0.015 | -0.006 | -0.036 | 0.052 |
| POLD3 (UniProt Q15054) | 0.846 | 0.058 | -0.014 | -0.052 | -0.068 | 0.096 | 0.028 | 0.044 | -0.01 | 0.024 |
| PEX7 (UniProt O00628) | 0.101 | -0.025 | -0.047 | 0.048 | -0.025 | -0.007 | 0.05 | 0.04 | 0.034 | 0.085 |
| PBK (UniProt Q96KB5) | 0.064 | 0.064 | -0.053 | -0.152 | -0.084 | 0.078 | -0.004 | 0.059 | -0.067 | -0.06 |
| PFDN1 (UniProt O60925) | 0.038 | -0.041 | 0.012 | 0.026 | 0.076 | -0.023 | 0.153 | 0.328 | -0.061 | 0.039 |
| PTTG1 (UniProt O95997) | 0.062 | 0.021 | -0.025 | -0.011 | 0.031 | -0.116 | 0.024 | -0.066 | -0.013 | 0.033 |
| PCBP1 (UniProt Q15365) | -0.007 | 0.033 | -0.057 | -0.086 | -0.111 | -0.026 | 0.064 | -0.004 | -0.119 | -0.011 |
| PRKACA (UniProt P17612) | -0.044 | 0.107 | -0.038 | 0.71 (active) | -0.107 | -0.051 | 0.01 | -0.117 | -0.036 | 0.066 |
| PLSCR1 (UniProt O15162) | 0.011 | 0.002 | -0.004 | -0.022 | 0.052 | -0.032 | 0.024 | 0.048 | 0.036 | 0.148 |
